Measured potencies and affinities stand elsewhere. Results filed as inconclusive are left out. Calls of active or inactive are those of the source. Unless noted, no rule for the calls is given here.
Tests used:
[1] = cytotoxicity in PAX8-dependent RMG-1 cells, dose response, cell-based, cherry-pick (AID 687029;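 active = signal drop whose fitted half-maximal concentration is at most twice the top valid dose, in every test run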;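 also: cells exposed to compound for 96 hours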)
[2] = cytotoxicity in IOSE-T80 ovarian epithelial cells, dose response, selectivity assay for PAX8 inhibitor project, cell-based, cherry-pick (AID 687032;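 active = fitted half-maximal concentration for viability loss no higher than twice the top valid dose, in every repeat run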;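 also: cells exposed to compound for 96 h before reading; 0% = neutral control wells and -100% = 2 µM mitoxantrone kill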)
[3] = inhibitors of CMV-promoter luciferase reporter, dose response, counter-screen for Pax8 inhibitor project, cell-based, HEK293, luminescence, dry powder (AID 743020;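 active = signal-lowering compounds whose fitted half-maximal concentration is at or below twice the top tested dose in every run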;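 also: HEK293 cells stably expressing the CMV luciferase reporter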)
[4] = non-specific cell cytotoxicity, dose response, cytotoxicity control for PAX8 inhibitor project, plate reader, dry powder samples (AID 743021)
[5] = IGROV1 ovarian cancer cell cytotoxicity, dose response, PAX8 inhibitor project, plate reader, dry powder samples (AID 743043);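 also: more negative means fewer viable cells or more cytotoxicity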
[6] = NIH:OVCAR-3 ovarian cancer cell cytotoxicity, dose response, PAX8 inhibitor project, plate reader, dry powder samples (AID 743044); conditions: max activity: at 35 µM, hits give low values unless noted
[7] = IOSE-T80 ovarian epithelial cell cytotoxicity, dose response, cytotoxicity control for PAX8 inhibitor project, plate reader, dry powder samples (AID 743045);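 also: 0% = neutral control median and -100% = positive control median; more negative values mean more cell killing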
[8] = A2780 ovarian cancer cell cytotoxicity, dose response, cytotoxicity control, plate reader, dry powder samples (AID 743046);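 also: 0% = neutral control wells and -100% = cytotoxic reference compound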

CCN(CC)c1ccc(C(NC(=O)C(C)C)c2ccc3cccnc3c2O)cc1 (stereo not given)
inactive: outcome [1] | outcome [2] | outcome [3] | outcome [4]

Cc1ccc(S(=O)(=O)c2nc(S(=O)(=O)c3ccccc3)sc2N2CCN(C)CC2)cc1
inactive: outcome [1] | outcome [2] | outcome [3] | outcome [4]

CC(C)=CCC/C(C)=C/CNC(=O)C[C@H]1C[C@H](C(=O)N2CCOCC2)[C@@]2(C)c3[nH]c4ccc(Cl)cc4c3CCN2C1=O
inactive: outcome [1] | outcome [2] | outcome [3] | outcome [4]

FC(F)(F)c1nnc2c(Sc3ccccc3)nc3ccc(Cl)cc3n12
inactive: outcome [1] | outcome [2] | outcome [3] | outcome [4]

O=C(Nc1cccc(F)c1)N1CCCCN2[C@@H](CO)[C@H](c3ccc(C#Cc4ccccc4)cc3)[C@@H]2C1
inactive: outcome [1] | outcome [2] | outcome [3] | outcome [4]

C=C1C(=O)[C@]23C[C@H]1CC[C@H]2[C@]1(C)[C@@H](OC(C)=O)CC[C@@](C)(C(=O)OC)[C@H]1C[C@@H]3OC(C)=O
inactive: outcome [1] | outcome [2] | outcome [3] | activity change, negative = cytotoxicity [4] -15.7% [at 8 µM]

O=C(Nc1cccc(Cl)c1)Nc1csc([N+](=O)[O-])c1
inactive: outcome [1] | outcome [2] | outcome [3] | outcome [4]

CC(=O)NC(CCc1ccc(Cl)c(Cl)c1)c1cccc(O)c(=O)c1 (stereo not given)
inactive: outcome [1] | outcome [2] | outcome [3] | outcome [4]

COc1ccc(O)c(/C=N/NC(=O)c2ccc(N3CCCC3=O)cc2)c1
inactive: outcome [1] | outcome [2] | outcome [3] | outcome [4]

CCc1ccc2[nH]c3nc(N/N=C/c4ccc(O)cc4O)nnc3c2c1
inactive: outcome [1] | outcome [2] | outcome [3] | outcome [4]

CCCCn1nc(C(=O)Nc2cc(C(F)(F)F)ccc2N2CCOCC2)ccc1=O
inactive: outcome [1] | outcome [2] | outcome [3] | outcome [4]

O=C(C[C@@H]1C[C@H]2c3cc(NS(=O)(=O)c4ccc(F)cc4)ccc3O[C@H]2[C@@H](CO)O1)NCc1ccc(Oc2ccccc2)cc1
inactive: outcome [1] | outcome [2] | outcome [3] | outcome [4]

CC[C@@]1(O)C(=O)OCc2c1cc1n(c2=O)Cc2cc3c(CN(C)C)c(O)ccc3nc2-1
inactive: outcome [1] | outcome [2] | outcome [3] | outcome [4]

CCC(=O)Oc1ccc2c(C)cc(=O)oc2c1C(=O)c1ccccc1
inactive: outcome [1] | outcome [2] | outcome [3] | outcome [4]

COc1nn(-c2ccccc2)c(=O)c(Cl)c1Cl
inactive: outcome [1] | outcome [2] | outcome [3] | outcome [4]

O=S(=O)(/C(=C/c1ccc(C(F)(F)F)cc1)c1nc2ccccc2[nH]1)c1ccccc1
inactive: outcome [1] | outcome [2] | outcome [3] | outcome [4]

N#Cc1ccc(NC(=O)COC(=O)C2CCC2)cc1
inactive: outcome [1] | outcome [2] | outcome [3] | outcome [4]

C[C@H](CO)N1C[C@H](C)[C@H](CN(C)S(=O)(=O)c2cccc(F)c2)OCc2ccccc2-c2c(n(C)c3ccccc23)C1=O
inactive: outcome [1] | outcome [2] | outcome [3] | outcome [4]

C[C@@H]1CCCCO[C@H](CN(C)Cc2ccncc2)[C@H](C)CN([C@@H](C)CO)C(=O)c2cc(NC(=O)NC3CCCCC3)ccc2O1
inactive: outcome [1] | outcome [2] | outcome [3] | outcome [4]

O=C(Nc1cccc(Br)c1)c1ccc2c(c1)SC1=NS(=O)(=O)CCN12
inactive: outcome [1] | outcome [2] | outcome [3] | outcome [4]

COc1ccc(S(=O)(=O)Nc2ccc3c(c2)C(=O)N([C@H](C)CO)C[C@H](C)[C@@H](CN(C)S(=O)(=O)c2ccc(C)cc2)OCCCC[C@H](C)O3)cc1
inactive: outcome [1] | outcome [2] | outcome [3] | outcome [4]

COc1ccc(C(=O)c2cc([N+](=O)[O-])ccc2N2CCOCC2)cc1
inactive: outcome [1] | outcome [2] | outcome [3] | outcome [4]

CCO[C@H]1OC(C(=O)N2CCN(Cc3ccccc3)CC2)=C[C@@H](c2ccc(C(F)(F)F)cc2)[C@@H]1CCCO
inactive: outcome [1] | outcome [2] | outcome [3] | outcome [4]

COC(=O)C12OCC34C(CC5C(C)=C(O)C(=O)CC5(C)C3C(O)C1O)OC(=O)C(OC(=O)C=C(C)C)C24 (stereo not given)
inactive: outcome [1] | outcome [2] | outcome [3] | outcome [4]

Cc1cc(Sc2nnc(N)s2)c2ccccc2n1
inactive: outcome [1] | outcome [2] | outcome [3] | outcome [4]

Cn1nnnc1Sc1ncnc2scc(-c3cccc(C(F)(F)F)c3)c12
inactive: outcome [1] | outcome [2] | outcome [3] | outcome [4]

FC(F)(F)c1nnc2c(Sc3ccc(Cl)cc3)nc3ccccc3n12
inactive: outcome [1] | outcome [2] | outcome [3] | outcome [4]

CC(=O)c1cccc(-c2csc3ncnc(Sc4nnnn4C)c23)c1
inactive: outcome [1] | outcome [2] | outcome [3] | outcome [4]

COc1ccc(-c2ccc3c(c2)[C@H]2[C@H](CCN2S(=O)(=O)c2ccc(OC)cc2)[C@H](CO)N3C)cc1
inactive: outcome [1] | outcome [2] | outcome [3] | outcome [4]

O=C1C=CC(=C(c2ccc(O)cc2)c2ccc(O)cc2)C=C1
inactive: outcome [1] | outcome [2] | outcome [3] | outcome [4]

Cc1ccc(S(=O)(=O)N2CCCCC2)cc1NC(=O)Cc1c[nH]c2ccccc12
inactive: outcome [1] | outcome [2] | outcome [3] | outcome [4]

O=C1c2c(O)ccc(O)c2C(=O)c2c(NCCNCCO)ccc(NCCNCCO)c21
inactive: outcome [1] | outcome [2] | outcome [3] | outcome [4]

C=CCC[C@H](Cc1ccc(F)cc1)C(=O)OC[C@H](Cc1c[nH]c2ccccc12)NC(=O)[C@H](CC=C)CC(=O)N(CCO)Cc1ccccc1
inactive: outcome [1] | outcome [2] | outcome [3] | outcome [4]

Cc1ccc(S(=O)(=O)Nc2ccc3c(c2)C(=O)N([C@H](C)CO)C[C@H](C)[C@@H](CN(C)S(=O)(=O)c2ccc(C)cc2)OCCCC[C@H](C)O3)cc1
inactive: outcome [1] | outcome [2] | outcome [3] | outcome [4]

CC(=O)N1CCN(c2ccc(NC(=O)c3ccc([N+](=O)[O-])o3)cc2Cl)CC1
inactive: outcome [1] | outcome [2] | outcome [3] | outcome [4]

Cc1cccc(NCc2ccc(O)c3ncccc23)c1C
inactive: outcome [1] | outcome [2] | outcome [3] | outcome [4]

C=C(C)C(=O)OC1(C(F)(F)F)Oc2cc(C)ccc2NC1=O (stereo not given)
inactive: outcome [1] | outcome [2] | outcome [3] | outcome [4]

O=C(N/N=C/c1ccc(O)cc1)c1[nH]c2ccc(Br)cc2c1-c1ccccc1
inactive: outcome [1] | outcome [2] | outcome [3] | outcome [4]

COC(=O)[C@@]12C[C@@H](CC(=O)N3CCN(C(=O)c4ccco4)CC3)C(=O)N(Cc3ccco3)C1=CCC(C)(C)C2
inactive: outcome [1] | outcome [2] | outcome [3] | outcome [4]

O=C(Nc1ccc(S(=O)(=O)NC2=NCCCCC2)cc1)c1ccc([N+](=O)[O-])s1
inactive: outcome [1] | outcome [2] | outcome [3] | outcome [4]

COc1ccc(-c2cc(-c3ccccc3)c(C#N)c(S(C)(=O)=O)n2)cc1
inactive: outcome [1] | outcome [2] | outcome [3] | outcome [4]

O=C(CCCN1C(=O)/C(=C/c2ccccc2OC(F)F)SC1=S)Nc1cccnc1
inactive: outcome [1] | outcome [2] | outcome [3] | outcome [4]

O=C(NCC1CCCO1)C(=Cc1cccc([N+](=O)[O-])c1)C(=O)NCC1CCCO1 (stereo not given)
inactive: outcome [1] | outcome [2] | outcome [3] | outcome [4]

O=C(Nc1ccc([N+](=O)[O-])cn1)c1cc(-c2cccc(Br)c2)nc2ccccc12
inactive: outcome [1] | outcome [2] | outcome [3] | outcome [4]

C[C@H]1CCCCO[C@@H](CN(C)Cc2ccc(C(F)(F)F)cc2)[C@@H](C)CN([C@@H](C)CO)C(=O)c2cc(NS(=O)(=O)c3ccc(Cl)cc3)ccc2O1
inactive: outcome [1] | outcome [2] | outcome [3] | outcome [4]

O=C(NC1CCCCC1)C(c1cccs1)N(C(=O)Cc1c[nH]c2ccccc12)c1ccc(F)cc1 (stereo not given)
inactive: outcome [1] | outcome [2] | outcome [3] | outcome [4]

COc1ccc(NS(=O)(=O)c2ccc(N3CCCC3)c(NC(=S)Nc3ccc(SC(F)F)cc3)c2)cc1
inactive: outcome [1] | outcome [2] | outcome [3] | outcome [4]

COC(C(=O)C(O)C(C)O)C1Cc2cc3cc(OC4CC(OC5CC(O)C(O)C(C)O5)C(O)C(C)O4)c(C)c(O)c3c(O)c2C(=O)C1OC1CC(OC2CC(OC3CC(O)C(OC)C(C)O3)C(O)C(C)O2)C(O)C(C)O1 (stereo not given)
inactive: outcome [1] | outcome [2] | outcome [3] | outcome [4]

COc1ccc2c3c(n(C)c2c1)[C@H](CO)N(C(=O)Nc1ccc(F)cc1)CC31CCN(S(=O)(=O)c2cccc(C)c2)CC1
inactive: outcome [1] | outcome [2] | outcome [3] | outcome [4] | outcome [5] | max activity [6] -14.5% | outcome [7]

C[C@@H]1CCCCO[C@H](CN(C)Cc2ccc(C(F)(F)F)cc2)[C@@H](C)CN([C@@H](C)CO)C(=O)c2cc(NS(=O)(=O)c3ccccc3)ccc2O1
inactive: outcome [1] | outcome [2] | outcome [3] | outcome [4] | outcome [5] | max activity [6] -9.99% | outcome [7] | outcome [8]

COc1ccc(COC(=O)c2cc([N+](=O)[O-])ccc2N2CCOCC2)cc1F
inactive: outcome [1] | outcome [2] | outcome [3] | outcome [4]

CCCCn1cnc2c(c(-c3ccccc3)c(-c3ccccc3)n2Cc2ccco2)c1=N
inactive: outcome [1] | outcome [2] | outcome [3] | outcome [4]

C[C@@H]1CN([C@@H](C)CO)S(=O)(=O)c2ccc(C#C[C@@H](C)O)cc2O[C@@H]1CN(C)Cc1ccc(-c2ccccc2)cc1
inactive: outcome [1] | outcome [2] | outcome [3] | outcome [4] | outcome [5] | max activity [6] -11.9% [at 16 µM, hits give low values] | outcome [7] | outcome [8]

C[C@@H]1CN([C@@H](C)CO)C(=O)c2cc(NC(=O)Nc3ccc(C(F)(F)F)cc3)ccc2O[C@@H](C)CCCCO[C@@H]1CN(C)Cc1ccc2c(c1)OCO2
inactive: outcome [1] | outcome [2] | outcome [3] | outcome [4] | outcome [5] | max activity [6] -5.57% [at 16 µM, hits give low values] | outcome [7]

— PubChem BioAssay
